Consider three compounds from PubChem BioAssay (EPA / NIEHS).

Active and inactive are the calls of the source. Rule for the calls: active = hit-call score of the fitted dose curve at least 0.9, where 1 is the maximum; inactive = score below 0.9.

Common to all, as to conditions: mRNA level, 48 h; actives raise or lower the signal
Read-out in assay [1]: ABC Transporter (ABCC2), ABCC2 (gene 1244)
The assay can be described thus: LTEA_HepaRG_ABCC2: Life Technologies and Expression Analysis (LTEA) Assay for ABC Transporter (ABCC2) using HepaRG (AID 2283464). An outline of the steps: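 Endpoint is ABCC2 transcript level from qRT-PCR, normalized to three housekeeping genes and fitted bidirectionally relative to DMSO. Human HepaRG cells received test chemical for 48 h at up to 100 uM (8 points, half-log steps, 0.5% DMSO), duplicate wells.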

Read-out in assay [2]: Broad substrate specificity ATP-binding cassette transporter ABCG2 (Homo sapiens) (UniProt Q9UNQ0)
Nature of the assay: LTEA_HepaRG_ABCG2: Life Technologies and Expression Analysis (LTEA) Assay for ABC Transporter (ABCG2) using HepaRG (AID 2283465). A digest of the protocol:
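HepaRG, 48 h exposure, 8-pt half-log series from 100 uM, 0.5% DMSO vehicle, duplicates. Readout: ABCG2 transcript by qRT-PCR (Fluidigm array), housekeeping-normalized; bidirectional curve fit relative to DMSO baseline.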

Read-out in assay [3]: ATP-citrate lyase (ACLY), ACLY (gene 47)
The assay can be described thus: LTEA_HepaRG_ACLY: Life Technologies and Expression Analysis (LTEA) Assay for ATP-citrate lyase (ACLY) using HepaRG (AID 2283466). An outline of the steps:
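qRT-PCR readout of ACLY transcript after 48 h chemical treatment of HepaRG cells; expression normalized to three housekeeping genes. Eight-point half-log series, highest 100 uM, 0.5% DMSO vehicle. Gain or loss fitted against DMSO baseline.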

Read-out in assay [4]: Peroxisomal acyl-coenzyme A oxidase 1 (ACOX1) gene, ACOX1 (gene 51)
Nature of the assay: LTEA_HepaRG_ACOX1: Life Technologies and Expression Analysis (LTEA) Assay for Peroxisomal acyl-coenzyme A oxidase 1 (ACOX1) gene using HepaRG (AID 2283467). An outline of the steps: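 HepaRG, 48 h chemical exposure, 8-pt half-log series from 100 uM top, 0.5% DMSO vehicle, duplicates. Readout: ACOX1 mRNA by Fluidigm qRT-PCR, housekeeping-normalized; bidirectional fit vs DMSO baseline.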

Read-out in assay [5]: Alkaline Phosphatase, Placental (ALPP) gene, ALPP (gene 250)
The assay can be described thus: LTEA_HepaRG_ALPP: Life Technologies and Expression Analysis (LTEA) Assay for Alkaline Phosphatase, Placental (ALPP) gene using HepaRG (AID 2283468). A digest of the protocol: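 ALPP transcript level, measured by qRT-PCR and normalized to three housekeeping genes (ACTB, GAPDH, POLR2A), after 48 h dosing of differentiated HepaRG in serum-free induction medium. Top concentration 100 uM with half-log dilutions (8 points, 0.5% DMSO, duplicates); bidirectional fitting relative to DMSO.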

Read-out in assay [6]: Bcl-2 (BAD) gene, BAD (gene 572)
The assay can be described thus: LTEA_HepaRG_BAD: Life Technologies and Expression Analysis (LTEA) Assay for Bcl-2 (BAD) gene using HepaRG (AID 2283469). An outline of the steps: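 HepaRG, 48 h exposure, 8-pt half-log curve from 100 uM in 0.5% DMSO, duplicates. Readout: TaqMan qRT-PCR for BAD mRNA, housekeeping-normalised (ACTB/GAPDH/POLR2A); gain or loss fitted against DMSO baseline.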

Read-out in assay [7]: Bcl-2 (BAX) gene, BAX (gene 581)
The assay can be described thus: LTEA_HepaRG_BAX: Life Technologies and Expression Analysis (LTEA) Assay for Bcl-2 (BAX) gene using HepaRG (AID 2283470). An outline of the steps: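 qRT-PCR read-out of BAX mRNA, normalized to three housekeeping genes, after 48 h chemical exposure of human HepaRG cells in serum-free induction medium; eight-point half-log series, top 100 uM, 0.5% DMSO vehicle; bidirectional fit versus DMSO.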

Read-out in assay [8]: adenosine kinase (ADK) gene, ADK (gene 132)
The assay can be described thus: LTEA_HepaRG_ADK: Life Technologies and Expression Analysis (LTEA) Assay for adenosine kinase (ADK) gene using HepaRG (AID 2283471). An outline of the steps:
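Following 48 h exposure of HepaRG cells in 0.5% DMSO (top concentration 100 uM, duplicate wells), ADK mRNA induction or suppression was measured by qRT-PCR, normalised to ACTB/GAPDH/POLR2A, and fitted bidirectionally relative to vehicle.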

Read-out in assay [9]: Alpha-fetoprotein (AFP) gene, AFP (gene 174)
Nature of the assay: LTEA_HepaRG_AFP: Life Technologies and Expression Analysis (LTEA) Assay for Alpha-fetoprotein (AFP) gene using HepaRG (AID 2283472). An outline of the steps:
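qRT-PCR (Fluidigm TaqMan) readout of AFP transcript, normalized to three housekeeping genes, fitted bidirectionally against 0.5% DMSO baseline. HepaRG cells received chemicals for 48 h in serum-free induction medium, top concentration 100 uM, half-log steps.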

Read-out in another assay: BCL2L11 (gene 10018)
Nature of the assay: LTEA_HepaRG_BCL2L11: Life Technologies and Expression Analysis (LTEA) Assay for Bcl-2 (BCL2L11) gene using HepaRG (AID 2283473). A digest of the protocol: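 BCL2L11 transcript levels are measured by Fluidigm qRT-PCR, normalized to three housekeeping genes. HepaRG cultures were plated 48 h, then treated 48 h with test chemical (top 100 uM, half-log, 0.5% DMSO vehicle); curves were fitted bidirectionally against DMSO.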

Read-out in assay [10]: Apolipoprotein A-V (APOA5) gene, APOA5 (gene 116519)
The assay can be described thus: LTEA_HepaRG_APOA5: Life Technologies and Expression Analysis (LTEA) Assay for Apolipoprotein A-V (APOA5) gene using HepaRG (AID 2283474). An outline of the steps: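 APOA5 transcript levels were quantified by qRT-PCR, normalized to three housekeeping genes, after 48 h chemical treatment of HepaRG cells (8 points, 100 uM maximum, half-log steps, 0.5% DMSO). Curves fitted in both directions against vehicle.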

Read-out in assay [11]: Apoptosis regulator Bcl-2 (Homo sapiens) (UniProt P10415)
Nature of the assay: LTEA_HepaRG_BCL2: Life Technologies and Expression Analysis (LTEA) Assay for Bcl-2 gene using HepaRG (AID 2283475). An outline of the steps:
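qRT-PCR read-out (Fluidigm TaqMan) of BCL2 transcript, normalised to three housekeeping genes, after 48 h chemical exposure of HepaRG cells; 8-point half-log series, top 100 uM, 0.5% DMSO vehicle. Gain or loss of signal fitted relative to DMSO baseline.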

Read-out in assay [12]: Bcl-2 (BID) gene, BID (gene 637)
Nature of the assay: LTEA_HepaRG_BID: Life Technologies and Expression Analysis (LTEA) Assay for Bcl-2 (BID) gene using HepaRG (AID 2283476). A digest of the protocol:
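HepaRG, 48 h exposure, 8-pt half-log series, top 100 uM, 0.5% DMSO vehicle, duplicates. Readout: BID mRNA by TaqMan qRT-PCR; housekeeping-normalized; bidirectional curve fit vs DMSO baseline.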

Read-out in a further assay: Caspase-3 (Homo sapiens) (UniProt P42574)
Nature of the assay: LTEA_HepaRG_CASP3: Life Technologies and Expression Analysis (LTEA) Assay for cysteine-aspartic acid protease (CASP3) using HepaRG (AID 2283477). An outline of the steps: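 Expression of CASP3 was quantified by TaqMan qRT-PCR against three housekeeping genes (ACTB, GAPDH, POLR2A), bidirectionally versus 0.5% DMSO. HepaRG cultures received compounds in duplicate, top 100 uM with half-log steps, for 48 h in serum-free induction medium.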

Read-out in assay [13]: Cytochrome P450 (CYP24A1), CYP24A1 (gene 1591)
Nature of the assay: LTEA_HepaRG_CYP24A1: Life Technologies and Expression Analysis (LTEA) Assay for Cytochrome P450 (CYP24A1) using HepaRG (AID 2283478). A digest of the protocol:
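mRNA of CYP24A1 quantified by TaqMan qRT-PCR (ACTB/GAPDH/POLR2A normalization) after 48 h chemical exposure of HepaRG cells, top concentration 100 uM, half-log steps, 0.5% DMSO vehicle, duplicates. Curves fitted bidirectionally against DMSO baseline.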

Read-out in assay [14]: Cytochrome P450 (CYP1A2), CYP1A2 (gene 1544)
Nature of the assay: LTEA_HepaRG_CYP1A2: Life Technologies and Expression Analysis (LTEA) Assay for Cytochrome P450 (CYP1A2) using HepaRG (AID 2283479). An outline of the steps:
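CYP1A2 transcript measured by TaqMan qRT-PCR against three housekeeping genes after 48-hour chemical exposure of HepaRG cells. Eight-point half-log series topping at 100 uM in 0.5% DMSO, duplicates; gain or loss fitted relative to vehicle.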

Read-out in assay [15]: cysteine-aspartic acid protease (CASP8), CASP8 (gene 841)
Nature of the assay: LTEA_HepaRG_CASP8: Life Technologies and Expression Analysis (LTEA) Assay for cysteine-aspartic acid protease (CASP8) using HepaRG (AID 2283480). A digest of the protocol: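 qRT-PCR readout of CASP8 mRNA, normalized to three housekeeping genes, after 48 h chemical exposure of HepaRG cells; 8-point half-log series, top 100 uM, 0.5% DMSO vehicle. Bidirectional curve fitting against DMSO baseline.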

Read-out in assay [16]: Cytochrome P450 (CYP2B6), CYP2B6 (gene 1555)
The assay can be described thus: LTEA_HepaRG_CYP2B6: Life Technologies and Expression Analysis (LTEA) Assay for Cytochrome P450 (CYP2B6) using HepaRG (AID 2283481). A digest of the protocol: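 CYP2B6 transcript level quantified by qRT-PCR against three housekeeping genes, fitted bidirectionally relative to DMSO. HepaRG cultures received chemicals for 48 h, 8-point half-log series from 100 uM in 0.5% DMSO, duplicate wells, serum-free induction medium.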

Read-out in assay [17]: Cytochrome P450 2C19 (Homo sapiens) (UniProt P33261)
The assay can be described thus: LTEA_HepaRG_CYP2C19: Life Technologies and Expression Analysis (LTEA) Assay for CYP2C19 using HepaRG (AID 2283482). An outline of the steps:
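CYP2C19 transcript levels by qRT-PCR, normalized to three housekeeping genes, in HepaRG cells after 48 h chemical exposure. Eight-point half-log series topping at 100 uM, 0.5% DMSO vehicle. Increases and decreases both fitted against DMSO.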

Read-out in another assay: CYP2C8 (gene 1558)
The assay can be described thus: LTEA_HepaRG_CYP2C8: Life Technologies and Expression Analysis (LTEA) Assay for CYP2C8 using HepaRG (AID 2283483). An outline of the steps:
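HepaRG (human liver line), 48 h chemical exposure, 8-pt half-log series from 100 uM, 0.5% DMSO vehicle. Readout: CYP2C8 transcript by qRT-PCR, housekeeping-normalized. Bidirectional fit vs DMSO baseline.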

Sequence of Caspase-3 (Homo sapiens) (P42574 whole entry, looked up): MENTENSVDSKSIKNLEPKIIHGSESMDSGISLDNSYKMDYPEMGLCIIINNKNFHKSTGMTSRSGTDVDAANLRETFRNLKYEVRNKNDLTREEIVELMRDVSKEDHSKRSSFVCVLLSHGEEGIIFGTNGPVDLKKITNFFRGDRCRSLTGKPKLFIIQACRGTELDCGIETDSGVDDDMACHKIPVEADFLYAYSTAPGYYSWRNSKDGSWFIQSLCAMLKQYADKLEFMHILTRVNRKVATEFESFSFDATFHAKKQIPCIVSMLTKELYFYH
Sequence of Cytochrome P450 2C19 (Homo sapiens) (P33261 whole entry, looked up): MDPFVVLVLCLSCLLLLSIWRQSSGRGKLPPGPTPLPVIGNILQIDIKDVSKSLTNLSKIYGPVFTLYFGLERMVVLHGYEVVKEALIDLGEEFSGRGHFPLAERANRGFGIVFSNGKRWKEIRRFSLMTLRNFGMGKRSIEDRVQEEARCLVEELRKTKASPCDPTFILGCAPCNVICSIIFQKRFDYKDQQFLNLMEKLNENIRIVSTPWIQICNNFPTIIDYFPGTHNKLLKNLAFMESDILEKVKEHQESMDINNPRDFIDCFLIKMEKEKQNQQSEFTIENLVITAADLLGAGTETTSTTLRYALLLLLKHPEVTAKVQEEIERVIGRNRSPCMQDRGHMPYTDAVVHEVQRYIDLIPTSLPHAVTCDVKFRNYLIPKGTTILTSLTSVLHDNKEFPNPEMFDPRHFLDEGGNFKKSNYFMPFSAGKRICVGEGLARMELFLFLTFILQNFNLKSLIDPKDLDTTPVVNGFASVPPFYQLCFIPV
Sequence of Apoptosis regulator Bcl-2 (Homo sapiens) (P10415 whole entry, looked up): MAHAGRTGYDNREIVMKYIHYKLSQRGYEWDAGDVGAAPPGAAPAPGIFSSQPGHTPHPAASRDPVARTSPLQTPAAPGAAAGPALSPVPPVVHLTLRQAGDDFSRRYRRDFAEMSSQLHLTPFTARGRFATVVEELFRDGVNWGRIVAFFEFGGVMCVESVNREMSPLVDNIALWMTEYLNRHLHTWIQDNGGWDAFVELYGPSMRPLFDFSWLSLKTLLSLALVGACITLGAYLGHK
Sequence of Broad substrate specificity ATP-binding cassette transporter ABCG2 (Homo sapiens) (Q9UNQ0 whole entry, looked up): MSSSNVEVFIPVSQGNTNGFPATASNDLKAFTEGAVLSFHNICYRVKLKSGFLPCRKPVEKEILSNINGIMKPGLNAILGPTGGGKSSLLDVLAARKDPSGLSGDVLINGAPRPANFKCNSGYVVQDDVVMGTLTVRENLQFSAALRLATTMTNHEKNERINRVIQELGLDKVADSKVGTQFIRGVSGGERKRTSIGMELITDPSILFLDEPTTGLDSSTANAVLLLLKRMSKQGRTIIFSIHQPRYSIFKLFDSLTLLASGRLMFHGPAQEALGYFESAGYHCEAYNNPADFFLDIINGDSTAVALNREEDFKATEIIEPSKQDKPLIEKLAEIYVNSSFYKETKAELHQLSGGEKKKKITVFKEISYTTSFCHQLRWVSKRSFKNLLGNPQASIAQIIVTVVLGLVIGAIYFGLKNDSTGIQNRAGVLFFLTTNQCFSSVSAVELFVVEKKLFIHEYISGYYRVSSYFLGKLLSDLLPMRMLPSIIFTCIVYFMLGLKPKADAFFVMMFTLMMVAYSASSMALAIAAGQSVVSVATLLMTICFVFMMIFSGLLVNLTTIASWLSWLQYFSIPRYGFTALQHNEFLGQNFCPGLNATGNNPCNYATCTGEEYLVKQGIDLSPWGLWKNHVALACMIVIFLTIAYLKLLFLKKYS

In the case of `CN(C)c1ccccc1`, the compound was classed as inactive in [1], in assay [2], in assay [3], in assay [4], in assay [5] and in assay [6]. Further, the outcome (in assay [7]; in assay [8]; in [9]; with BCL2L11 (gene 10018); in assay [10]; in [11]) was inactive. Moreover, the compound was classed as inactive (in assay [12]; in the assay with Caspase-3 (Homo sapiens); in assay [13]; in assay [14]; in assay [15]; in [17]). Moreover, in the assay with CYP2C8 (gene 1558), the compound was called inactive. Besides, the half-maximal activity concentration (AC50) in assay [16] was 33.4 µM (active).

For the compound `CC(C)N(Cc1ccccc1)C(=O)C(C)(C)C`, the AC50 was 50 µM (active) in assay [1], 2.31 µM (active) in assay [16], 11.1 µM (active) in [17] and 10.4 µM (active) in the assay with CYP2C8 (gene 1558). The outcome in assay [2], in assay [3], in assay [4], in [5], in [6] and in [7] was inactive. The outcome (in assay [8]; in assay [9]; with BCL2L11 (gene 10018); in [10]; in assay [11]; in assay [12]) was inactive. In addition, the outcome (with Caspase-3 (Homo sapiens); in assay [13]; in assay [14]; in [15]) was inactive.

Consider `CC(O)CCO` (stereo not drawn), for which the result in assay [1], in [2], in [3], in assay [4], in [5] and in assay [7] was inactive. Also, the outcome (in assay [8]; in [9]; in the assay with BCL2L11 (gene 10018); in [10]; in [11]; in assay [12]) was inactive. Also, the call (with Caspase-3 (Homo sapiens); in assay [13]; in assay [14]; in assay [15]; in assay [17]; with CYP2C8 (gene 1558)) was inactive.

A word on the AC50: it is the midpoint of the concentration-response curve, whichever way the signal moves.
